Experimental data from PubChem BioAssay AID602318 (Sanford-Burnham Center for Chemical Genomics, 2012).
About 550 (29%) of roughly 1,900 compounds were called active. These entries were drawn from the full list. Unmarked numbers belong to inactive results. Rule as the data show it: active = inhibition above about 40%; inactive = the rest.

Target: 26S proteasome non-ATPase regulatory subunit 14 (Homo sapiens) (UniProt O00487)
Assay: Rpn11 (PSMD14) deubiquitinase inhibitors, confirmation, biochemical, fluorescence polarization, single concentration (AID 602318)
Conditions: purified human 26S proteasome, Ub4-pepOG fluorescence polarization; at 20 µM; active compounds read high; proteasome pretreated with epoxomicin

Chain of 26S proteasome non-ATPase regulatory subunit 14 (Homo sapiens) (O00487 whole entry, looked up): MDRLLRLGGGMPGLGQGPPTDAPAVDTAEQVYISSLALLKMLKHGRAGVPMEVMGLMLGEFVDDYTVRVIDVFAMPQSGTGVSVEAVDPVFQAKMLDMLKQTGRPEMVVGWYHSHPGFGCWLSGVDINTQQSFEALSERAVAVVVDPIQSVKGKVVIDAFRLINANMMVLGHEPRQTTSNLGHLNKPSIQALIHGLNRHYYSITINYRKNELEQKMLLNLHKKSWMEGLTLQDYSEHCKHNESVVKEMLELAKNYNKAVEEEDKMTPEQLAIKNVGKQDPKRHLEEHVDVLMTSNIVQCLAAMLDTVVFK

Row | Compound | inhibition
1 | O=C(Nc1ccc(-c2nnc(-c3ccccc3)o2)cc1)c1ccc(Br)o1 | 11.5%
2 | CCOc1ccc(-n2c(O)c(/C=N/Nc3nnc(C)c(=O)[nH]3)c3ccccc3c2=O)cc1 | 38.6%
3 | Cc1ccc(N=Cc2c(O)cc(C)oc2=O)c(C)c1 | 22.8%
4 | CN(C)CCOC1c2ccccc2-c2ccccc21 | -6.33%
5 | Cc1oc2c(C)c3oc(=O)c(CC(=O)N[C@@H](CC(C)C)C(=O)N[C@@H](Cc4ccccc4)C(=O)O)c(C)c3cc2c1C | 26.8%
6 | O=C(CSc1cccc2cccnc12)N/N=C/c1cccnc1 | 32.7%
7 | CCC(C)Cn1c(O)cc2nn(-c3nc4ccccc4s3)c(=O)c-2c1C (centres undefined) | 15.4%
8 | Oc1c(CN2CCCC2)cc(COCc2ccccc2)c2cccnc12 | 14.7%
9 | C=CC1=C(C(=O)O)N2C(=O)[C@@H](NC(=O)/C(=N/OCC(=O)O)c3csc(N)n3)[C@H]2SC1 | 66.5% (active)
10 | CC(C)Oc1ccc(/C=C(\NC(=O)/C=C/c2ccco2)C(=O)NCCc2nc3ccccc3[nH]2)cc1 | 44.1% (active)
11 | Cc1ccc(NC(=O)c2c(NC(=O)CCC(=O)O)sc3c2CCCCC3)cc1 | -3.94%
12 | Cc1sc2nc(COC(=O)C(NC(=O)c3ccc(Cl)cc3Cl)C(C)C)[nH]c(=O)c2c1C (centres undefined) | 34.7%
13 | N#Cc1c(-c2cccs2)nc(SCC(=O)c2ccc(Br)cc2)[nH]c1=O | 46% (active)
14 | Cc1ccc(Nc2ccccc2N)cc1 | 32.8%
15 | CCOc1ccc(NC(=O)c2ccc(NC(=O)COC(=O)c3ccc(NC(=O)CC#N)cc3)cc2)cc1 | 103% (active)
16 | O=C1NC(=O)C2C1C(c1ccc([N+](=O)[O-])cc1)=NN2Cc1ccccc1 (centres undefined) | 29.9%
17 | CCc1ccc(NC(=O)CS(=O)CC(=O)NCCCc2ccccc2)cc1 (centres undefined) | 20.8%
18 | COC(=O)c1ccc(OCC(=O)NC(C)(C)C)cc1 | -8.84%
19 | CCN1CCN(c2cc3nc(C)n(Cc4ccccc4)c(=O)c3cc2NC(=O)c2ccccc2F)CC1 | 17.4%
20 | Cc1ccc(-c2nnc(-c3ccc(NC(=O)c4cccs4)cc3)o2)cc1 | -12.4%
21 | CCCCCCSc1ccc([C@@H]2[C@H]3C(=O)N(CC)C(=O)[C@H]3[C@]3(C(=O)OC)CCCCN23)cc1 | 33.6%
22 | CC(=O)c1sc(N/N=C/c2ccc(C(C)C)cc2)nc1C | -9.02%
23 | CC1CCN(c2ccc3c(c2)S(=O)(=O)c2cc(C(=O)O)ccc2C3=O)CC1 | 30.4%
24 | Cc1cc(OCC(=O)Nc2nccs2)c2c(C)c(C)c(=O)oc2c1 | 38.8%
25 | Oc1ccc(/C=N/Nc2nc(-c3ccccc3F)nc3ccccc23)c(O)c1 | 18.3%
26 | COc1ccc2[nH]c(=O)c(-c3noc(-c4ccc(F)cc4)n3)cc2c1 | 3.41%
27 | CCN1CCCC1CNC(=O)c1cc2c(=O)n(C)c3ccccc3c2n1C (centres undefined) | 2.2%

Row | Compound | inhibition
28 | COc1cccc(/C=C(/CC(=O)Nc2ccc(N3CCOCC3)cc2)c2nc3ccccc3s2)c1 | 57.2% (active)
29 | COc1cc(/C=C2/SC(=S)N(Cc3ccccc3)C2=O)cc(OC)c1O | 49.8% (active)
30 | Cc1ccc2cc(C#N)c(NCCNC(=S)NCCCN3CCOCC3)nc2c1 | 1.22%
31 | CS(=O)(=O)c1ccc2c(c1)SC1=NC(=O)/C(=C/c3ccco3)C(=N)N12 | 46.2% (active)
32 | COC1=C/C(=C/c2c(N)n3nc(CC(=O)N4CCOCC4)sc3nc2=O)C=CC1=O | 31.8%
33 | CCOc1ccc(-n2c(O)c(/C=N/c3ccnn3Cc3ccncc3)c3ccccc3c2=O)cc1 | 98.3% (active)
34 | CC(C)CC1C(=O)N(Cc2cn(Cc3ccco3)nn2)CCS(=O)(=O)N1Cc1ccc(-c2ccc(Cl)c(Cl)c2)cc1 (centres undefined) | 17.1%
35 | CN=c1scc(-c2cc(OC)ccc2OC)n1/N=C/c1c(C)[nH]c2ccccc12 | 44.5% (active)
36 | COc1ccc(NC(=O)Cn2c(-c3ccc(OC)cc3)cn(-c3ccc(C)cc3)c2=O)cc1 | 42.8% (active)
37 | CC(C)Cn1c(CCC(=O)O)ccc1-c1cccs1 | -26.6%
38 | Cc1c(N=Nc2ccc(N(C)C)cc2)c(=O)n(-c2ccccc2)n1C | 47.2% (active)
39 | O=C(CSc1nc2ccccc2c(=O)[nH]1)Nc1nc(-c2ccc(Br)cc2)cs1 | 129% (active)
40 | CC(=O)Nc1ccccc1Sc1ccc2c3c(cccc13)C(=O)N(c1ccc(C)cc1)C2=O | 1.98%
41 | COc1ccc(CNC(=O)c2nnn(CC(=O)Nc3cc(C)cc(C)c3)c2N)cc1 | 52.8% (active)
42 | CN(C)c1ccc(-n2cccc2/C=C2/SC(=Nc3ccc(F)cc3)NC2=O)cc1 | -10.9%
43 | CCCOc1ccc(Cn2c(O)cc(=O)[nH]c2=O)cc1 | 20.3%
44 | C=CCn1c(SCC(=O)NCc2ccccc2)nnc1-c1cc(Br)ccc1O | -6.6%
45 | COc1ccc(Cl)cc1NC(=O)CCS(=O)(=O)c1ccc(Br)cc1 | 124% (active)
46 | Cc1nc2ccccc2n1C(=O)N1CCOCC1 | -9.96%
47 | Nc1nonc1-n1nnc(C(=O)N/N=C/c2cc(Br)ccc2O)c1CSC1=NCCS1 | 24.8%
48 | COc1ccc(-n2c(SCC(=O)Nc3sc4c(c3C#N)CCCC4)nnc2-c2ccc(O)cc2)cc1 | 13.9%
49 | Cc1ccc(NC(=O)CN2CCc3ccccc3C2)cc1 | -8.38%
50 | C=CCn1c(=S)[nH]c2scc(-c3ccco3)c2c1=O | 0.26%
51 | CCN(CC)C(=O)CSc1nc2ccccc2n1CC(=O)N1CCN(c2ccccc2OC)CC1 | -7.43%
52 | CCOC(=O)N1CCC(NC(=O)C(NS(=O)(=O)c2ccc3c(c2)CCN3C(=O)CC)C(C)C)CC1 (centres undefined) | 4.92%
53 | CCNCc1cc2cc(C)ccc2[nH]c1=O | 18.7%
54 | O=C(OCc1cc2ccccc2[nH]c1=O)c1cccnc1 | -8.83%
